Source: PubChem BioAssay
ATG4B inh = inhibitors of human ATG4B cysteine protease; Q9Y4P1; ATG4B cleavage of LC3-PLA2, NBD-HPC fluorescence, 1 h; inhibition, % at 8.33 µM; 0.51% of 340,000 active; in the data active means inhibition above about 40%
CFTR F508del cor = correctors of CFTR F508del function in bronchial epithelial cells; AID 720511; CFBE cells, YFP halide quenching; stimulated with forskolin plus potentiator P3; % fluorescence drop versus neutral controls; 0.36% of 350,000 active; activity (quench increase), % at 7.58 µM;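 active means mean added fluorescence quench of at least 8% versus neutral control, with both replicates also reaching 8%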;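 further: cells transiently co-express mutant CFTR-F508del with the halide-sensitive YFP; corrector assay measuring rescue of mutant channel to the surface after 24 h compound exposure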
MPTP inh = permeability transition pore inhibition. isolated mouse mitochondria, Ca2+ swelling absorbance, 30 min. inhibition, % at 10 µM. 1.4% of 360,000 active. AID 602449;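 active means inhibition of 50% or more, scaled per plate between neutral and stimulator controls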;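 further: 0% = DMSO wells given calcium and 100% = 1 mM EGTA wells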
SKN-1 inh = inhibitors of C. elegans SKN-1 | C. elegans VP596 Pgst-4::GFP/RFP ratio, acrylamide-induced, 24 h | inhibition, % at 21.8 µM | 0.49% of 360,000 active | AID 624304;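 active means interference check ratio from 0.5 to 1.5 plus GFP to RFP signal ratio inhibition reaching or exceeding a fixed threshold, cut at about 30% in these data, passing the limit was not always enough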
NRP1-CendR mod = NRP-1/CendR interaction modulation. FAM-RPARPAR peptide binding to NRP-1, fluorescence polarization. inhibition, % at 25 µM. 0.85% of 360,000 active. AID 602438;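 active means inhibition or corrected inhibition above about 18%, plus a signal ratio from 0.5 to 1.5, limit read from the data, passing the limit was not always enough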
Target sequence (O14786 whole entry, looked up): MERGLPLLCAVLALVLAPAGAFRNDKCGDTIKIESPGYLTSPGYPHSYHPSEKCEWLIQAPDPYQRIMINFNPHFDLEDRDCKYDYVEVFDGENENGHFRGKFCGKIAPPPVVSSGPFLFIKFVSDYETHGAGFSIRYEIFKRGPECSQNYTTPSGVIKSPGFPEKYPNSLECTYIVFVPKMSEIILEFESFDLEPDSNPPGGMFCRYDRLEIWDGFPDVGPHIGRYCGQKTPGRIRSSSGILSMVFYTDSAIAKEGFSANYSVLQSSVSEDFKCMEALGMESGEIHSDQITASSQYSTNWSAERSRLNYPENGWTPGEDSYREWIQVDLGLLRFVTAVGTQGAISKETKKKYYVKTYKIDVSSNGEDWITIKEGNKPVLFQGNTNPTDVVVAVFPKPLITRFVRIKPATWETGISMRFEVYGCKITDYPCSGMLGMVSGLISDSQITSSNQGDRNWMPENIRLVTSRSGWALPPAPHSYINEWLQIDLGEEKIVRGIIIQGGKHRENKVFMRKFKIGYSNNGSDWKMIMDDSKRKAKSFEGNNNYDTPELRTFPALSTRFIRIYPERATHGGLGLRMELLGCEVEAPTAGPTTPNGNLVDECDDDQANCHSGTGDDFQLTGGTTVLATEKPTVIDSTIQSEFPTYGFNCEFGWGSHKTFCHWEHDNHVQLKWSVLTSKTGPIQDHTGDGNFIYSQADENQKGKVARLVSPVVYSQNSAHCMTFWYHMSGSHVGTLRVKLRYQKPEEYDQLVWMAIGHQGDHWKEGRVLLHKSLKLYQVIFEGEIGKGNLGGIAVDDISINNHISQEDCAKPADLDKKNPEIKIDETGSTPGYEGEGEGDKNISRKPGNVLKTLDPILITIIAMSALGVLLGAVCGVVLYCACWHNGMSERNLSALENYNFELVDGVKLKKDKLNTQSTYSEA
An asterisk follows results filed as active; / = no result given; ! = not active in a repeat. This is a sample that favours compounds with a hit; in the whole collection about 2.7% have one here.

SMILES	ATG4B inh	CFTR F508del cor	MPTP inh	SKN-1 inh	NRP1-CendR mod
C[C@@H]1CN([C@@H](C)CO)C(=O)c2cccc(NC(=O)c3ccncc3)c2O[C@@H]1CN(C)S(=O)(=O)c1ccc(Cl)cc1	/	-0.9	/	/	/
O=C1C=C(NCc2ccco2)C2(CCCCC2)O1	-7.5	/	-0.3	5.0	22.7*
CCN1C(=O)/C(=C/C=C2/SCCN2C)SC1=S	12.1	/	-0.1	27.1*	-213.6
O=C(Nc1nnc(-c2ccccc2Cl)o1)c1ccco1	-7.9	/	-1.8	-1.8	7.4
Cc1nc2c(sc3nc4c(cc32)COC(C)(C)C4)c(=O)n1CC(=O)NCc1ccco1	-3.7	12.6*	-0.7	3.1	-22.2
Cc1ccc(S(=O)(=O)Nc2ccc3c(c2)C(=O)N([C@H](C)CO)C[C@H](C)[C@H](CN(C)C(=O)CCC(F)(F)F)OCCCC[C@H](C)O3)cc1	/	0.3	/	/	/
COc1ccc(NC(=O)N(C)C[C@H]2OCCCC[C@H](C)Oc3ccc(NC(=O)Nc4ccccc4)cc3C(=O)N([C@H](C)CO)C[C@@H]2C)cc1	/	-1.1	/	/	/
Cc1cc(C)n2nc(SCc3cccc(S(=O)(=O)N(C)C)c3)nc2n1	11.1	0.9	5.0	6.4	-6.9
O=C(C[C@@H]1CC[C@@H]2[C@H](COC[C@@H](O)CN2S(=O)(=O)c2ccccc2)O1)Nc1ccccc1	/	0.3	/	/	/
CN1c2ccc(-c3ccc(F)cc3)cc2[C@H]2[C@H](CCN2S(=O)(=O)c2cccc(F)c2)[C@H]1CO	/	16.2*	/	/	/
Cc1cc(C)n(-c2nc3ccccc3n3cnnc23)n1	-0.3	/	0.2	38.1*	10.4
O=C(C[C@@H]1CC[C@H](NC(=O)C2CCC2)[C@@H](CO)O1)NCc1ccncc1	/	-0.7	/	/	/
COCC(=O)N(C)C[C@@H]1Oc2cc(C#CC3CC3)ccc2S(=O)(=O)N([C@H](C)CO)C[C@@H]1C	/	1.5	/	/	/
O=C(COc1cc(Cl)c(Cl)cc1Cl)Nc1ccc([N+](=O)[O-])cc1Cl	0.0	-0.1	0.9	14.6	24.3*
COc1ccc(NC(=O)N[C@H]2C=C[C@H](CC(=O)NC3CCC3)O[C@@H]2CO)cc1	/	2.6	/	/	/
CC(C)(C)[S@@](=O)N1Cc2cc(C(=O)N[C@@H]3CCN(Cc4ccccc4)C3)nc(-c3cccc(-c4cccnc4)c3)c2[C@H]1CCO	/	-1.2	/	/	/
CCC1COCCS(=O)(=O)N1Cc1cccc(Cl)c1 (stereo not drawn)	0.2	1.2	0.3	21.9	4.3
COc1cc(/C=N/NC(=O)c2ccc(NC(=O)C3CC3)cc2)ccc1OC(C)=O	-2.4	-2.4	-1.0	3.1	26.9*
CCN(CC(=O)Nc1ccccc1C(F)(F)F)C(=O)c1ccc(NC(=O)c2cccs2)cc1	/	-0.3	-0.7	47.5*	3.1
C[C@@H]1CN([C@H](C)CO)C(=O)c2cc(C#CC3CCCCC3)cnc2O[C@H]1CN(C)C(=O)c1ccncc1	/	-3.1	/	/	/
CCOC(=O)SC1=N/C(=C\c2ccc(N(C)C)cc2)C(=O)S1	-7.5	4.0	3.9	41.2*	-1.9
O=C1NC[C@H](CCCCN2C[C@H](Cc3ccc(O)cc3)N(Cc3ccccc3)C(=O)C2=O)N(CCc2ccccc2)C1=O	/	2.6	0.9	0.4	17.1
CN(C)CC#Cc1ccc([C@@H]2[C@@H](CO)N3CCCCN(S(=O)(=O)c4ccccc4F)C[C@H]23)cc1	/	0.5	/	/	/
C[C@H]1CN([C@@H](C)CO)C(=O)c2c(c3ccccc3n2C)-c2ccccc2CO[C@@H]1CN(C)Cc1ccc(Cl)c(Cl)c1	/	-1.2	/	/	/
O=C1CSC(=S)N1Nc1ccccc1	5.9	3.7	-2.1	35.6*	-6.0
SMILES	ATG4B inh	CFTR F508del cor	MPTP inh	SKN-1 inh	NRP1-CendR mod
N#Cc1c(-c2ccco2)nc(NCC2CCCO2)[nH]c1=O (stereo not drawn)	9.1	/	2.0	6.3	26.8*
COC(=O)c1ccc(C)c(NC(=O)Cc2coc3cc(OC)ccc23)c1	-9.5	3.4	-0.2	-7.3	31.7*
CN1c2ccc(-c3ccc(F)cc3)cc2[C@@H]2[C@@H](CCN2S(=O)(=O)c2cccc(F)c2)[C@@H]1CO	/	0.9	/	/	/
CN1CCC(=C2c3ccccc3C=Cc3ccccc32)CC1	-8.1	-8.6	5.1	3.3	1.5
CNc1ccc(C=C2C=Cc3ccccc32)cc1	5.1	-1.3	4.3	81.7*	-7.5
Cc1cccc(NC(=O)CN2CCN(C(=O)CN3C(=O)NC4(CC(C)CC(C)(C)C4)C3=O)CC2)c1C (stereo not drawn)	0.9	8.8*	-1.0	-15.0	6.0
Clc1cccc(-c2nnc(SCc3nc4ccccc4[nH]3)n2Cc2ccco2)c1	14.4	/	2.7	-4.0	-20.4
N#Cc1ccccc1NC(=O)Nc1cccc(Cl)c1	0.4	/	2.5	40.7*	5.4
C=CCNc1nc(NCCN2CCOCC2)nc(N2CCOCC2)n1	-10.2	/	-2.7	35.0*	2.9
C[C@@H]1CN([C@@H](C)CO)C(=O)Cc2cc(NS(C)(=O)=O)ccc2O[C@H]1CN(C)S(=O)(=O)c1cccs1	/	-2.4	/	/	/
O=C1NCC(c2ccccc2)C1C(=O)N/N=C\c1ccc(-c2cccc(Cl)c2Cl)o1 (stereo not drawn)	-27.0	/	-20.4	35.9*	-0.3
Cc1nn(-c2ccccc2)c2nc(C(F)(F)F)[nH]c(=O)c12	-4.0	/	7.4	-1.6	9.2
Cc1cccc(CCNC(=O)CC2C(=O)NCCN2Cc2ccc(F)c(F)c2)n1 (stereo not drawn)	-26.1	-1.7	-0.4	-5.9	6.8
O=C(Nc1ccccc1)[C@H]1[C@H](CO)[C@H]2Cn3c(cccc3=O)[C@H]2N1CC1CC1	/	0.2	/	/	/
O=S1(=O)CCOC[C@H](Cc2ccccc2)N1Cc1ccccc1F	1.0	-0.9	-0.2	9.7	28.0*
COc1cc2c(C#CCCO)c(-c3ccsc3)oc(=O)c2cc1OC	-28.7	13.7*	-2.1	-0.1	-29.5
O=C1C=CC(O)(c2cc(=O)c3c(O)cc(O)cc3o2)C=C1	8.0	16.6*	0.6	-5.2	-1.6
Cc1ccc(C(=O)Nc2ncc(C)s2)o1	-3.6	/	1.0	6.1	-6.1
N#Cc1ccc(-c2ccc3c(c2)[C@H]2[C@H](CCN2S(=O)(=O)c2ccccc2F)[C@@H](CO)N3)cc1	/	14.8*	/	/	/
CC(C)NC(=O)N(C)C[C@@H]1Oc2ncc(C#Cc3ccc(F)cc3)cc2C(=O)N([C@H](C)CO)C[C@@H]1C	/	-0.3	/	/	/
Cc1[nH]nc(N=CC2=C(O)CC(C)(C)CC2=O)c1-c1ccccc1	-11.2	-0.3	1.0	5.4	18.8*!
O=C(Nc1ccccc1)c1n[nH]c(Cn2cncn2)n1	-4.8	/	-0.6	11.5	-7.6
COc1ccc(S(=O)(=O)Nc2ccc3c(c2)C(=O)N([C@@H](C)CO)C[C@H](C)[C@H](CN(C)C(=O)Nc2c(C)noc2C)OCCCC[C@H](C)O3)cc1	/	0.6	/	/	/
CC(C)N1CC2(CC(c3ccccc3F)=NO2)CN1C(=O)c1ccc(C(C)(C)C)cc1 (stereo not drawn)	/	-2.2	1.6	-9.5	7.4
C[C@@H]1CN([C@H](C)CO)C(=O)c2cc(C#CC3(O)CCCC3)cnc2O[C@@H]1CN(C)Cc1ccccc1	/	0.0	/	/	/
CCOC(=O)C(Cc1cc(C(C)=O)ccc1OCC)C(=O)OCC	5.2	/	-0.1	37.9*	3.7
Brc1ccc(-c2noc(-c3ccccn3)n2)o1	-0.1	-1.8	-0.3	66.3*	-0.6
COC(=O)C1=C(C)N(Cc2cccc(C(F)(F)F)c2)C(=NCC2CC2)NC1c1ccc(F)cc1 (stereo not drawn)	/	1.6	/	/	/
